Compound activity: PubChem BioAssay, National Center for Advancing Translational Sciences (NCATS)
KDM5B inh – KDM5B demethylase inhibition; Q9UGL1; KDM5B demethylase, FDH-coupled NADH fluorescence (FDH is formaldehyde dehydrogenase); Potency, µM (series often up to 57.7 µM), usual class: inhibitors; hit rate 2.6% among 220,000; further: potency means the concentration at half of the fitted maximal effect; 0% is about no effect; nearly all actives have a fitted effect of over 70% in size
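Compound dilutions met 200 nM (final) KDM5BΔAP for 10 min at room temperature before substrate addition. The substrate mix held 12.5 µM H3K4me3 with cofactors 25 µM α-ketoglutarate and 50 µM Fe²⁺. NADH signal gain over 30 min defined activity.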
IP6K1 inhibitor – blocks human inositol hexakisphosphate kinase 1. Q92551. IP6K1 kinase, ADP-Glo luminescence, 2 h; active compounds read low. activity change, % (series mostly up to about 58 µM). hit rate 0.81% among 140,000; in the data active means activity change below about -25%; further: on the % scale 0 is the no-effect control and ±100 the full control effect
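ADP-Glo luminescence measures ADP made by human IP6K1 during a 2 h RT reaction with ATP/IP6 (mix at 1.3 mM/130 uM); top library doses 57.5 and 19.1 uM final.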
SNCA expr inhib – reduces expression of the alpha-synuclein gene; HEK-293 SNCA-luciferase knock-in, luminescence, 24 h; Potency, µM (titrated, usually from 57.2 µM), for the others: at the highest dose activity change, negative = inhibition, most hits filed as inhibitors; hit rate 0.17% among 140,000; AID 1671194;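 further: potency means the concentration at half of the fitted maximal effect; plate controls were DMSO cells for no effect and cell-free wells for full effect; nearly all actives have a fitted effect of over 45% in size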
HEK293 viab – cell viability loss counter-screen; HEK-293-SNCA-luc viability, GF-AFC fluorescence, 24 h; Potency, µM (top dose mostly 57.1 µM), for inactives: top-dose activity change, negative = cytotoxicity, usual class: cytotoxic; hit rate 0.12% among 150,000;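 further: potency means the concentration at half of the fitted maximal effect; 0% = DMSO-treated cells and -100% = medium-only wells without cells; nearly all actives have a fitted effect of over 30% in size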
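Cytotoxicity counterscreen: after 24 h compound treatment of genome-edited SNCA-luciferase HEK-293 cells, live-cell protease substrate GF-AFC read by fluorescence after 30 min; activity scaled between DMSO (0%) and medium-only (-100%), curves Hill-fitted.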
Starred values were filed as active, the others as inactive; i = inactive; ? = inconclusive; / = no result given; [ ] = another dose, or the depositor's remark. This is a sample that favours compounds with a hit; in the whole collection about 2.8% have one here. Unless noted, the call rests on the fitted dose curve; in most records, active means well fitted curve in the direction sought with a large enough effect; inconclusive means small, poorly fitted or top-dose-only effect, or another doubt; inactive means no such curve, though single readings can be large; an effect the other way counts as inactive or inconclusive.

SMILES	KDM5B inh	IP6K1 inhibitor	SNCA expr inhib	HEK293 viab
CCc1ccccc1-n1nc(-c2c(C)nc3scc(CC(=O)NCC(C)C)n3c2=O)cc1C	?	10	3%	-2%
COc1cccc(C(=O)N[C@@H]2CN(c3ncccn3)C[C@H]2CN(C)C)c1C	32µM*	7	-5%	-6%
Cc1cc(=O)n(CC(=O)Nc2ccc(Br)cc2F)c(N2CCc3ccccc3C2)n1	14µM*	5	?	?
C[S+](=O)([O-])N1CCC(Cn2ccc3c(N4CCOCC4)nc(-c4cccc5[nH]ccc45)cc32)CC1	i	-8	?	-2%
Cn1c(=O)c2c(nc(Sc3ccccc3N)n2Cc2ccc(F)cc2)n(C)c1=O	i	/	/	/
COCC1CN(C2CCC2)CC12CCN(C(=O)c1sc(C)nc1C)CC2 (centres undefined)	/	5	14%	6%
COc1ccc(C2(C(=O)N3CCC(Cc4nc(-c5ccccc5)n[nH]4)C3)CC2)cc1 (centres undefined)	/	-6	-13%	?
O=C(Nc1ccc(F)cc1)c1ccn2cncc2c1	35µM*	3	18%[87.6 µM]	-12%[87.6 µM]
Cc1ccc(C2Cn3nnc(-c4noc(-c5ccc(C)s5)n4)c3CO2)cc1 (centres undefined)	13µM*	-15	-1%	5%
Fc1cc(F)cc(Cc2nc3nccc(-c4ccccc4)n3n2)c1	28µM*	-13	0%	5%
CC(C)c1nc2c(c(-c3ccc(O)cc3)n1)CN(Cc1ccc(OC(F)(F)F)cc1)CC2	18µM*	1	-15%	7%
Cc1ccc(C(=O)NCCn2ccn3nc(-c4ccc(C)c(C)c4)cc3c2=O)cc1	?	-12	24%	9%
CSc1cccc(NC(=O)CSc2nnc(C(C)N3C(=O)COc4ccccc43)n2C)c1 (centres undefined)	i	/	/	/
COC(=O)CNC(=O)N1CCc2c(nc3cc(-c4ccccc4Cl)[nH]n3c2=O)C1	22µM*	51	?	7%
Cn1ncc2c(C(=O)NCC(F)F)cc(-c3ccc(C(F)(F)F)cc3)nc21	/	-5	/	/
CCc1ccc(CNC(=O)c2cc3n(n2)CC(c2ccc4c(c2)OCO4)OC3)cc1 (centres undefined)	25µM*	-2	-4%	9%
Cn1c(=O)c2ccnn2c2ccc(C(=O)NCC3CCN(Cc4cccc(F)c4)CC3)cc21	28µM*	7	15%	-11%
Cn1ncc2c(C(=O)NCCc3ccccn3)cc(-c3ccc(C(F)(F)F)cc3)nc21	/	-10	/	/
Cc1ccc(-c2cc3c(=O)n(CCNC(=O)c4ccc(F)cc4Cl)ccn3n2)cc1C	32µM*	-13	37%	-11%
O=C1c2ccccc2C(=O)c2c(NCCc3ccc(O)cc3)ccc(NCCc3ccc(O)cc3)c21	/	/	?	28µM*
Cc1ccc(NC(=O)Cn2nc3c(cc2=O)CCCCC3)cc1C	i	10	11%	1%
Cc1nc2cc(NC(=O)COc3ccc(F)cc3Cl)ccc2o1	i	/	/	/
Cn1nc(C2CCNCC2)c2c(C(=O)NC3CC3)cc(C3CC3)nc21	89µM*	4	?	-7%
O=C1COc2ccc(OCc3ccccc3)nc2CN1CCOc1ccccc1	i	-12	-21%[87.6 µM]	-6%[87.6 µM]
O=C(Cc1c[nH]c2ncc(-c3cccc(O)c3)cc12)N1CCOCC1	?	-17	?	-20%[87.6 µM]
SMILES	KDM5B inh	IP6K1 inhibitor	SNCA expr inhib	HEK293 viab
COC(=O)c1ccc(C2C(C(=O)c3ccco3)=C(O)C(=O)N2CCc2ccccc2)cc1 (centres undefined)	i	/	/	/
O=C(NCc1ccc(Cl)cc1)c1ccc2nnc(-c3cccnc3)n2c1	/	1	2%	7%
O=C(Nc1ccc(Cl)cc1)c1nc2c(o1)CCN(Cc1ccc3cn[nH]c3c1)CC2	35µM*	2	-30%[87.6 µM]	?
O=C(NCCc1ccccc1)c1ccc2nccn2c1	/	17	92%[87.6 µM]	0%[87.6 µM]
Fc1cc(Nc2ncc(-c3ccccc3)c3c2OCC3)cc(N2CCOCC2)c1	13µM*	-10	-4%[87.6 µM]	-6%[87.6 µM]
C[C@@H](Nc1ccc(-c2nc(CCCc3ccccc3)no2)cn1)C(N)=O	?	2	-7%	-1%
CCOC(=O)c1cc2c(=O)n3ccccc3nc2n(Cc2ccco2)c1=NC(=O)c1cccc(Br)c1	?	-4	2%	6%
Cc1cccc(CN2CCN(C(=O)c3cnc4ccccn4c3=O)CC2=O)c1	32µM*	-4	?	-1%
Cc1nn(-c2ccccc2)c2c1C(C(C)C)N(C1CCN(C(=O)c3ccc(F)cc3)C1)C2=O (centres undefined)	/	10	/	/
Cc1c(Cl)cccc1-n1ncc(C(=O)N2CCc3ccccc3C2)c1C1CCN(C(=O)OC(C)(C)C)CC1	i	-15	22µM*	4%
COc1ccccc1CC(=O)NCc1nnc2ccc(-c3ccccc3)nn12	i	15	3%	-9%
O=C1COc2ccc(-c3ccoc3)nc2CN1Cc1ccccc1	32µM*	5	?	?
CS(=O)(=O)N1CCC(C(=O)Nc2ccccc2SC2CCCC2)CC1	i	/	/	/
CN1CCN(c2ccc(-c3cn(C)c(=O)n4cc(CNc5ccccc5)nc34)cn2)CC1	28µM*	-8	88%[87.6 µM]	-1%[87.6 µM]
Cc1noc(C)c1Cc1ccc(C(=O)N2CCc3c(nc4cc(-c5ccccc5)[nH]n4c3=O)C2)o1	?	1	23%	6%
c1ccc(-c2cnc3n[nH]c(-c4ccccc4)c3n2)cc1	?	29	-20%[87.6 µM]	-23%[87.6 µM]
Cc1ccc(Cn2cc(-c3ccncc3)cc2C(=O)NCc2ccc(N(C)C)cc2)cc1	i	1	9%	3%
COc1ccccc1-c1cccc(C(=O)N2CCN(C(=O)c3cccc(Cl)c3)CC2)c1	/	10	-8%	5%[12.5 µM]
COc1cccc(C(=O)N[C@@H]2CN(c3ncccn3)C[C@H]2CN(C)C)c1	32µM*	8	1%	10%
O=c1cc(N2CCOCC2)oc2c(NC3CCOCC3)nccc12	35µM*	-18	-24%[87.6 µM]	9%[87.6 µM]
O=C(NCCc1ccc(Cl)cc1)c1nc(-c2cccc(F)c2)c2cnccn12	28µM*	0	-15%	5%
CN(C)C(=O)c1c[nH]c2cccnc12	126µM*	1	-13%[87.6 µM]	?
COc1ccc(-c2cn(C)c(=O)n3cc(CN(C)C)nc23)cc1OC	35µM*	-6	6%[87.6 µM]	5%[87.6 µM]
CCCS(=O)(=O)c1nc(S(=O)(=O)c2ccc(C)cc2)c(NCC)s1	i	/	/	/
O=C1Nc2ccc(-c3ccc4c(c3)OCO4)cc2C(=O)N2CCN(C(=O)NC3CCCCC3)C[C@H]12	11µM*	-9	-6%	-24%
SMILES	KDM5B inh	IP6K1 inhibitor	SNCA expr inhib	HEK293 viab
Cc1ccc(NC(=O)Cn2ccn3nc(-c4ccc(F)cc4)c(CO)c3c2=O)cc1	22µM*	-2	6%	7%
O=C(NC1CCN(c2nccc(Nc3ccccc3Cl)n2)CC1)C1CCCC1	/	1	-39%	0%
COc1ccc(C(=O)NCCNC(=O)c2cccc(-c3cc(F)ccc3OC)c2)cc1	/	2	1%	-19%
Cc1noc2c(-c3cccnc3NCc3cccnc3)cc(-c3ccccc3)nc12	?	-15	-10%[87.6 µM]	-3%[87.6 µM]
O=C(c1ccccc1F)N1CCC2(CC1)CC(c1cccc(C(F)(F)F)c1)=NO2	/	-1	/	/
COc1ccc(Cl)cc1-c1ccc2c(c1)C(=O)N1CCN(C(=O)C3CCCC3)C[C@H]1C(=O)N2	20µM*	4	14%	5%
